# Compound activity as filed in PubChem.
# Only some compounds are listed: those with a hit (about 9.3% of all), similar ones and a draw of the others.
# Fluor 339 460: intrinsic fluorescence of library compounds, ex339/em460 – biochemical, MLSMR library, data from DPM-DC assay, artefact control, profiling panel | compound autofluorescence, ex339/em460 nm, NADH buffer; active compounds read high; 1 = no-compound wells, NADH background | fluorescence fold increase at 10 µM | 65,000 compounds, 5.5% hits;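 active = at 10 µM, mean starting fluorescence two-fold or more over control wells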;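 note: signal is the first read of a kinetic run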
# Abs 340nm: compound absorbs light at 340 nm. 65,000 tested, under 10 active. fold change at 10 µM. compound absorbance at 340 nm, fold over control. AID 708;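 active = at 10 µM dose, initial 340 nm absorbance at least 2 fold that of control wells; inactive = change under 2 fold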;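 note: initial absorbance extrapolated from kinetic A340 decline of NADH oxidation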
# M1 agonist: activates the M1 muscarinic receptor; B-score at 10 µM; 64,000 compounds, 3% hits; AID 626; CHO-M1 cells, Fluo-4 calcium fluorescence, agonist mode; active compounds read high;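 active = fluorescence rise, raw or as B-score row- and column-corrected plate score, outside the 99.7% band of its plate's samples, either direction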
# Htt clearance: compounds clearing mutant huntingtin protein; AID 853; HeLa Exon1htt(103Q)mCFP, aggregate imaging; zero = plate's median compound well; inhibition, % at 1.5 µM; 47,000 compounds, 0.42% hits;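 active = inhibition of aggregate fluorescence above about 70%, also judged a hit by eye on the cell image, limit read from the data, passing the limit was not always enough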;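 note: cells exposed to compound for three days before fixation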
# M1 antagonist: M1 muscarinic receptor (rat) antagonism. P08482. CHO-M1 cells, Fluo-4 calcium, ACh EC80 antagonist mode; active compounds read low. B-score at 10 µM. 64,000 compounds, 3.4% hits. AID 628;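 active = calcium fluorescence response, raw or row-and-column corrected B-score, differing from the plate sample mean either way at a set confidence level, mostly lower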
# Target sequence (P08482 whole entry, looked up): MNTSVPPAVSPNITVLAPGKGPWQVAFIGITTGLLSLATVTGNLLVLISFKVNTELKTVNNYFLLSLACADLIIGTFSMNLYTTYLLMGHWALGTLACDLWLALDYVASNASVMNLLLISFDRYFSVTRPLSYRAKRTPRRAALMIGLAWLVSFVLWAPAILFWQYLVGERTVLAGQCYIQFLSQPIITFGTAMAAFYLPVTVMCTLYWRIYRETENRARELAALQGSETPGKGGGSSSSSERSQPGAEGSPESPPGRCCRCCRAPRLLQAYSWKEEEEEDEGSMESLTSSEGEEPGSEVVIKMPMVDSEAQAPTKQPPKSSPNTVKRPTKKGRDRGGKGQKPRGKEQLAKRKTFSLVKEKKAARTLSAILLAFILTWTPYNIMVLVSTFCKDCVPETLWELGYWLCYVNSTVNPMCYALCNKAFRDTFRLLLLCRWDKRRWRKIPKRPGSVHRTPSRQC
# NADH enzymes: inhibition of NAD/NADH coupling enzymes, library profiling. coupled PK/LDH NADH assays, four targets. IC50, µM (highest dose often 10 µM), without a hit: at the top dose inhibition. 65,000 compounds, 0.02% hits;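 active = single-dose screening hits from any of four coupled enzyme assays that gave an IC50 when retested across doses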;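 note: the DPM-DC format reads NADH fluorescence rather than 340 nm absorbance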
# * marks the source's active call; other numbers are inactive results; . = not tested or not shown.
SMILES,Fluor 339 460,Abs 340nm,M1 agonist,Htt clearance,M1 antagonist,NADH enzymes
CCOc1ccc2nc(NCCCNS(=O)(=O)c3ccc(C)cc3)c(C#N)cc2c1,.,.,.,-22,.,.
COCCOC(=O)C1=C(C)NC2=C(C(=O)CC(C)(C)C2)C1c1ccc2c(c1)OCO2 (configuration not stated),1.2,1.1,0.28,-31,-0.025,0%
CC1(C)NC(C)(C)C(O)(C(N)=O)C1=O (configuration not stated),1.2,0.97,0.11,.,0.51,6%
COc1c2c(nc3occc13)C(CCC(C)(C)O)(OC)C(O)CC2 (configuration not stated),1.1,1.1,0.045,-22,-0.82,4%
Oc1ccc(CN2CCCCC2)nc1-c1ccccc1,3.3*,1.1,0.08,9,-1.5,5%
Cc1ccc2nc(-c3ccc(NC(=O)CN4CCN(C(=O)c5ccco5)CC4)cc3)sc2c1,2.2*,1.1,-1.4,30,-0.018,3%
Nc1c(C(=O)NC2CC2)c2nc3ccccc3nc2n1-c1ccc2c(c1)OCO2,3.2*,1.1,-0.54,16,-0.14,6%
O=[N+]([O-])c1cccc(/C=N/Nc2cc(Cl)nc(-c3ccccc3)n2)c1,.,.,.,-25,.,.
Cc1ccc2cc(C#N)c(NCCCNC(=O)C3CCCO3)nc2c1 (configuration not stated),2.9*,1,1.3,.,0.64,2%
Cc1cc(C)c2c(n1)nn1c(NCCN3CCOCC3)cc(C)nc21,3.8*,1,0.029,.,-0.037,5%
CCn1c(CSc2nc3ccccc3s2)nc2ccccc21,1.5,1,.,-26,.,3%
CC(C)Cn1c(N)c(S(=O)(=O)c2cccs2)c2nc3ccccc3nc21,3.9*,1.1,1.4,-18,-0.28,9%
c1nc(N2CCCCC2)c2[nH]cnc2n1,1.1,1,0.42,.,0.19,2%
CCCCOc1ccc(C(=O)N2CCC(C)CC2)cc1,1,0.99,0.67,29,0.084,2%
COc1ccc(N2CSC3=C(C#N)C(c4ccc(OC)c(OC)c4)CC(=O)N3C2)c(OC)c1 (configuration not stated),1.2,1.1,0.17,-10,0.043,11%
COCCN1CCn2c(nc3cc(NC(=O)NC4CCCCC4)ccc32)C1,3.7*,1,1.1,.,-0.12,9%
CCn1c2ccccc2c2nnc(SCc3cc(=O)n4ccsc4n3)nc21,1.1,1,-0.54,.,0.16,3%
CCCn1c(-c2cccs2)nc2ccccc21,3.7*,1,0.85,.,0.71,5%
CCN1CC=C2C(C#N)=C(N)C(C#N)(C#N)C(c3cc(Cl)ccc3Cl)C2C1 (configuration not stated),2.9*,1,35*,-358,0.4,12%
COC(=O)c1c(C)cc(C)n2c1nc1ccccc12,3.5*,1,-0.11,10,-1.3,16%
O=C(CSc1nnc(-c2ccncc2)o1)Oc1ccccc1,1.1,0.99,0.8,-52,0.8,3%
Cc1ccc(-c2nnc3n2N=C(c2ccccc2)CS3)cc1,1,1.1,0.4,.,0.41,8%
COc1ccc(-c2nc(N3CCOCC3)nc3nn4c(C)c(CCC(=O)O)c(C)nc4c23)cc1,5*,1.1,0.17,.,-0.51,7%
CCn1c(SCC(=O)c2ccc(CNC(C)=O)o2)nnc1-c1cccs1,1.1,1,0.086,-29,2*,5%
CC1(C)CC(=O)c2cc(OCC(=O)NCCN3CCCc4ccccc43)ccc2O1,5*,1,0.8,.,-0.012,7%
SMILES,Fluor 339 460,Abs 340nm,M1 agonist,Htt clearance,M1 antagonist,NADH enzymes
O=C1NC(Nc2nccs2)(C(F)(F)F)C(=O)N1CCc1ccccc1 (configuration not stated),1.2,1.1,0.075,22,-0.25,2%
COc1nc(-c2ccc(C)cc2)ccc1-c1noc(-c2ccco2)n1,2.4*,1.1,-0.72,.,1.2,9%
C(=N\c1nc2ccccc2n1Cc1ccccc1)/c1cccs1,1.1,1.1,0.31,.,-0.48,9%
O=C(O)C1CC=CCC1C(=O)Nc1ccccc1 (configuration not stated),.,.,.,58,.,.
Cc1ccc2cc(C#N)c(N3CCCN(C(=O)C4CCCO4)CC3)nc2c1 (configuration not stated),2.3*,1,0.14,53,-0.13,9%
CC(C)Oc1ccc(CNC2CCOC(C)(C)C2)cc1 (configuration not stated),1.1,1,0.82,.,0.032,6%
Cc1csc(NC(=O)c2cc(C)oc2C)n1,.,.,.,-8,.,.
CCOC(=O)c1cc2c(=O)n3cccc(C)c3nc2n(CC2CCCO2)c1=NC(C)=O (configuration not stated),2.9*,1,0.62,.,-0.47,5%
